# Source: the supplement of paper PMC10477191
# ± gives the standard deviation of the averaged measurements.
# Key:
# [1] = system: Drosophila ezoana antennal basiconic sensillum ab4; test: odor-evoked OSN spike response (post minus pre-stimulus); higher = stronger neuronal excitation; settings: odor dilution: 10^-4
# Method in brief: (§1)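 The response is the change in spike frequency between pre-stimulus and post-stimulus windows, averaged over replicate sensilla. Both windows lasted 1 second, and spikes were counted with Auto Spike software. Single sensillum recordings used a tungsten electrode at the base of antennal basiconic sensilla on restrained adult flies, with up to 3 sensilla per fly, and odorant at 10^−4 in mineral oil or DMSO (10 µl on filter paper) was delivered as a 500 ms pulse into a charcoal-filtered, humidified 1.5 l min^−1 air stream.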
# [2] = system: Drosophila virilis antennal basiconic sensillum AB11; test: as above; settings: odor dilution: 10^-4
# Method in brief: as §1
Compound,odor-evoked OSN spike response [1] [spikes/s],odor-evoked OSN spike response [2] [spikes/s]
C[C@H]1CCC[C@@]2(C)CCCC[C@]12O [geosmin],119 ± 39,
CCOC(=O)c1ccccc1 [ethyl benzoate],,23.1 ± 7.8
CC(C)OC(=O)c1ccccc1 [isopropyl benzoate],,54 ± 12
